L3MBTL1 block – L3MBTL1 (human) inhibition; hit rate 0.66% among 230,000; AID 485360; Q9Y468; Potency, µM (series often up to 57.1 µM), for inactives: at the highest dose activity, negative = inhibition, hits mostly inhibitors; AlphaScreen L3MBTL1–H3K9me1 peptide binding; further: nearly all actives have a fitted effect of over 60% in size
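First, the protein-peptide complex forms for 30 min at room temperature (L3MBTL1 50 nM, biotinylated H3K9me1 peptide 75 nM). Next, compounds are pin-transferred and incubated 30 min. Finally, AlphaScreen beads are added and read after 30 min.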
BLM inh – blocks DNA unwinding by human BLM helicase. P54132. recombinant BLM DNA unwinding, fluorescence dequenching. Potency, µM (titrated, usually from 56.1 µM), for the others: at the top dose activity change, negative = inhibition, most hits filed as inhibitors. hit rate 0.2% among 350,000. AID 2528;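 further: plate controls were vehicle for no effect and no enzyme for full effect; nearly all actives have a fitted effect of over 35% in size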
KDM4E inh – inhibitors of human JMJD2E histone demethylase | B2RXH2 | JMJD2E catalytic domain, FDH-coupled NADH fluorescence (FDH is formaldehyde dehydrogenase) | Potency, µM (top dose mostly 57.1 µM), for the others: at the highest dose activity change, negative = inhibition, actives largely listed as inhibitors | hit rate 1.6% among 230,000; active means well fitted inhibition curve with a large enough effect, not every such curve was filed as active; inconclusive means small, poorly fitted or top-dose-only effect, or another doubt; inactive means no such curve, though single readings can be large or run the other way;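 further: 0% = wells with enzyme and -100% = buffer wells without enzyme; nearly all actives have a fitted effect of over 50% in size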
APEX1 inh – inhibitors of human APE1 endonuclease; P27695; hit rate 0.35% among 350,000; Potency, µM (top dose mostly 65.8 µM), inactives show at the top dose activity change, negative = inhibition, hits mostly inhibitors; recombinant APE1, TAMRA/BHQ-2 abasic DNA cleavage fluorescence; AID 2517;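 further: plate controls were vehicle for no effect and reference inhibitor for full effect; nearly all actives have a fitted effect of over 55% in size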
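APE1 at 0.75 nM final was preincubated with compound 15 min at room temperature, then 50 nM double-stranded THF abasic-site substrate (5'-TAMRA/3'-BHQ-2) was added. Fluorescence (ex 525/em 598 nm) was read kinetically; third-minus-first read gave activity.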
RECQ1 helicase – inhibitors of human RECQ1 DNA helicase | Potency, µM (highest dose often 57.3 µM), for inactives: top-dose activity, negative = inhibition, hits mostly inhibitors | RECQ1 DNA unwinding, red fluorescence kinetic read | hit rate 0.54% among 240,000 | P46063;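 further: plate controls were vehicle for no effect and no enzyme for full effect; nearly all actives have a fitted effect of over 30% in size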
Target sequence (P46063 whole entry, looked up): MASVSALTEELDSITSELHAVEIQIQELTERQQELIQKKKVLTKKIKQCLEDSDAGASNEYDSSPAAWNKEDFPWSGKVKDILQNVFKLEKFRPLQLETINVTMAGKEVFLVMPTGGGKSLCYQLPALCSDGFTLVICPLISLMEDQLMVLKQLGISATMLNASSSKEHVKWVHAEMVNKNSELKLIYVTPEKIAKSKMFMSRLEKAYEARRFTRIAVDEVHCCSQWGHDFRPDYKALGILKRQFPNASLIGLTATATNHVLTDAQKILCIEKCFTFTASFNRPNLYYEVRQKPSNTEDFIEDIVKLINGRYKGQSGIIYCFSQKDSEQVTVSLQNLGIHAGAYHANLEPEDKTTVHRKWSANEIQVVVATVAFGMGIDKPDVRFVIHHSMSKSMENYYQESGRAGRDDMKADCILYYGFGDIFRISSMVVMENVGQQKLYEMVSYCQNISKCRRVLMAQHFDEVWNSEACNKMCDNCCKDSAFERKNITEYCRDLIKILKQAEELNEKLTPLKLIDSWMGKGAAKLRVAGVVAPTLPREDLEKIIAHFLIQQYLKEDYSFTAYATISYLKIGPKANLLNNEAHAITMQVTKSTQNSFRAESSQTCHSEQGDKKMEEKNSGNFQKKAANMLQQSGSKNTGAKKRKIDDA
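50 nM RECQ1T1 preincubated 15 min with compound in Tris pH 8.0 buffer with MgCl2, DTT, Tween-20 and 2.5 ug/ml poly(dI-dC); started with 200 nM TAMRA/BHQ-2 forked duplex and 2 mM ATP. Unwinding read as fluorescence (525/598 nm), two reads 2 h apart.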
Active calls of the source: *; i = inactive; ? = inconclusive; / = no result shown; ! = a repeat was not active; [ ] = remark or other dose. The entries come from a sample that favours hits as a whole. Unless noted, the call rests on the fitted dose curve; in most records, active means well fitted curve in the direction sought with a large enough effect; inconclusive means small, poorly fitted or top-dose-only effect, or another doubt; inactive means no such curve, though single readings can be large; an effect the other way counts as inactive or inconclusive. Unless noted, on the % scale 0 is the no-effect control and ±100 the full control effect; potency means the concentration at half of the fitted maximal effect.

SMILES	L3MBTL1 block	BLM inh	KDM4E inh	APEX1 inh	RECQ1 helicase
CC1(C)CC(=O)C(C=Nc2ccc(O)c(N=CC3=C(O)CC(C)(C)CC3=O)c2)=C(O)C1	8%	-1%	3.2µM*	-3%	i
O=C1OC(c2ccc(Br)cc2)=N/C1=C\c1ccco1	?	-2%	-5%	18%	-4%
Cc1ccc(NC(=O)CN2C(=O)S/C(=C\c3cc(Cl)c(OCC(=O)O)c(Cl)c3)C2=O)cc1	0%	?	/	7.5µM*	/
COc1ccccc1C(=O)NC(=S)/C=C1/N(C)c2ccccc2C1(C)C	13µM*	-9%	0%	8%	-9%
CC(OC(=O)[C@H](C)NC(=O)c1ccccc1Cl)C(=O)NCc1ccc2c(c1)OCO2 (some centres undefined)	1%	/	/	8%	/
COc1ccccc1/C=N/NC(=O)c1ccccc1Cl	/	-5%	-6%	-6%	i
Cc1cc(/C=C2/NC(=O)N(Cc3ccccc3F)C2=O)c(C)n1C(C)C	-10%	-5%	18µM*	-7%	-1%
CCN(CC)S(=O)(=O)c1ccc(N2CCOCC2)c(NC(=O)c2cc(-c3ccccn3)nc3ccccc23)c1	-3%	-6%	13µM*	-5%	2%
Cc1cc(C(=O)COc2ncnc3sccc23)c(C)n1C1CC1	-19%	4%	-30%	-2%	2%
CCOC(=O)c1c(OCC)[nH]c2c1cc(O)c1ccccc12	-6%	-9%	22µM*	-2%	-7%
CCN(C(=O)c1cc2c(Cl)nc3ccccc3c2s1)c1cccc(Cl)c1	/	-3%	/	/	/
O=C(CN1CCN(Cc2ccc(F)cc2Cl)C1=O)NCCCN1CCOCC1	4%	-1%	-5%	-2%	7%
Cc1cnc(CNc2ncnc3ccc(-c4ccc(C(=O)N(C)C)cc4)cc23)cn1	/	-13%	/	1%	3%
c1ccc(NCc2nnc3n2CCCCC3)cc1	10%	-1%	1%	-1%	i
C=CCc1cccc(/C=N/NC(=O)c2ccccc2Br)c1O	/	-8%	25µM*	?	-12%
CC(=O)N1N=C(c2ccc3ccccc3c2)OC12CCCC2	18%	-7%	?	?	i
O=c1c(-c2ccccc2)coc2cc(O)cc(O)c12	/	22µM*	5%	?	-13%
CC(C)(C)C(=O)NC(C(N)=O)=C(Cl)Cl	/	0%	2%	2%	i
O=C(NCc1cccs1)c1ccc2c(c1)sc1nc(-c3ccc(F)cc3)cn12	/	-1%	/	/	/
S=C(Nc1cccnc1)Nc1cccc2cnccc12	-8%	-16%	14µM*	-5%	4%
Cc1ccc2cc(N)ccc2n1	-9%	-2%	32µM*	-4%	i
Cc1ccc(O)c(N=Nc2ccc(S(=O)(=O)N3CCOCC3)cc2)c1	-20%	-3%	5%	8%	i
Cc1ccc(NC2=C/C(=N\S(=O)(=O)c3cccs3)c3ccccc3C2=O)c(C)c1	3.2µM*	-11%	-2%	?	-3%
CNC(=S)N/N=C/c1cc(Br)cc(Br)c1O	2µM*	3%	-2%	-14%	-8%
COc1ccccc1OCCNC(=O)CNC(=O)c1ccc(Cl)c(Cl)c1	-5%	/	/	-8%	/
SMILES	L3MBTL1 block	BLM inh	KDM4E inh	APEX1 inh	RECQ1 helicase
CC1(C)SC(=S)N(c2ccccc2)C1/[N+]([O-])=C/c1cccc([N+](=O)[O-])c1 (centres undefined)	8%	-7%	-4%	18%	-2%
COc1ccc(C)cc1N=Nc1ccc(O)c2ncccc12	/	-5%	25µM*	1%	-2%
NC(=S)NN=Cc1ccc(-c2ccc(S(=O)(=O)Nc3ncccn3)cc2)o1	28µM*	/	/	-28%	/
COc1cc(SSc2cc(OC)cc([N+](=O)[O-])c2N)c(N)c([N+](=O)[O-])c1	/	0%	2.5µM*	-1%	-5%
COc1cc(/C=C/C(=O)/C=C(O)/C=C/c2ccc(O)c(OC)c2)ccc1O	-6%	-2%	20µM*	-4%	-17%
O=C(O)c1ccc(CSc2nnnn2-c2ccc(F)cc2)cc1	/	-8%	/	17%	/
Cc1ccc(-c2nn(-c3ccccc3)cc2C(=O)O)o1	2.8µM*	1%	?	?	32µM*
COc1cc2cc(Oc3ccc4ccc(=O)oc4c3)c(=O)oc2cc1O[C@@H]1O[C@H](CO)[C@@H](O)[C@H](O)[C@H]1O	32µM*	/	/	-39%	/
Cc1ccc(N(C(=O)Cn2nnc3ccccc32)C(C(=O)NCc2ccco2)c2cccnc2)cc1 (centres undefined)	34%	-7%	-27%	-11%	-1%
COC(=O)c1cnc(Nc2cccc(C(F)(F)F)c2)c([N+](=O)[O-])c1	?	-1%	1%	8%	i
COc1ccc(Cl)cc1NC(=O)CNc1ccccc1CN(C)C1CCCCC1	-16%	-1%	-20%	-4%	-2%
O=C(O)CCCNc1cc(N2CCC3(CC2)OCCO3)c2noc3c2c1C(=O)c1ccccc1-3	10µM*	-25%	?	?	-25%
NS(=O)(=O)c1cccc(C(=O)NC2CCSc3ccccc32)c1 (centres undefined)	/	-4%	/	48%	/
CCc1ccc(CNc2ccc(O)cc2)cc1	7.9µM*	?	2%	5%	i
O=C(O)CNC(=O)c1ccccc1F	7%	-2%	?	-2%	-16%
O=C(Nc1cccc(-c2nc3cccnc3s2)c1)c1cccnc1Cl	/	-9%	-26%	1%	-9%
O=C(NCCC1=CCCCC1)C1CCN(S(=O)(=O)c2cccs2)CC1	0%	-2%	-1%	-3%	1%
Cn1c(SCC(=O)N/N=C/C=C\c2ccco2)nc2ccccc21	?	2%	0%	-5%	-9%
Cn1cccc1/C=N/NC(=O)C(O)c1ccccc1 (centres undefined)	/	-15%	25µM*	1%	14%
C/C(=N\OCC(=O)N/N=C/c1ccccc1)c1cccs1	/	-1%	1%	6%	-5%
CCOC(=O)c1cc2c(N)c(C(=O)c3ccc(Br)cc3)sc2[nH]c1=O	-6%	-7%	6%	-11%	i
COc1ccc(/C=N/NC(=O)Cn2nc([N+](=O)[O-])cc2C)c(OC)c1OC	1%	-1%	4%	1%	-2%
CCCCC1=CC2=C(c3ccco3)C(=O)C(C)(OC(=O)c3ccc(OC)cc3)C(=O)C2=CN1CCc1ccccn1 (centres undefined)	/	-5%[12.4 µM]	8.9µM*!	0%[12.4 µM]	1%[11.5 µM]
CC(=O)N(C1=C(N2CCOCC2)C(=O)c2ccccc2C1=O)c1ccc(C(=O)O)cc1	-16%	-6%	10µM*	-1%	-11%
CN(C)C(=O)c1ccc(-c2nc(Nc3ccncc3)c3ccccc3n2)cc1	/	45%	?	7%	-3%

Source: PubChem BioAssay
